The text below walks through data of ChEMBL document CHEMBL3988442, “University of Dundee, Small-Polar-MMV Screening Library” (2021).

Structures are written as SMILES.

Test [1] has as its target T1, Aspartate--tRNA(Asp/Asn) ligase (Mycobacterium tuberculosis (strain ATCC 25618 / H37Rv)) (UniProt P9WFW3). Also: in the data most compounds retested in dose-response had high values.
T1 sequence (whole entry): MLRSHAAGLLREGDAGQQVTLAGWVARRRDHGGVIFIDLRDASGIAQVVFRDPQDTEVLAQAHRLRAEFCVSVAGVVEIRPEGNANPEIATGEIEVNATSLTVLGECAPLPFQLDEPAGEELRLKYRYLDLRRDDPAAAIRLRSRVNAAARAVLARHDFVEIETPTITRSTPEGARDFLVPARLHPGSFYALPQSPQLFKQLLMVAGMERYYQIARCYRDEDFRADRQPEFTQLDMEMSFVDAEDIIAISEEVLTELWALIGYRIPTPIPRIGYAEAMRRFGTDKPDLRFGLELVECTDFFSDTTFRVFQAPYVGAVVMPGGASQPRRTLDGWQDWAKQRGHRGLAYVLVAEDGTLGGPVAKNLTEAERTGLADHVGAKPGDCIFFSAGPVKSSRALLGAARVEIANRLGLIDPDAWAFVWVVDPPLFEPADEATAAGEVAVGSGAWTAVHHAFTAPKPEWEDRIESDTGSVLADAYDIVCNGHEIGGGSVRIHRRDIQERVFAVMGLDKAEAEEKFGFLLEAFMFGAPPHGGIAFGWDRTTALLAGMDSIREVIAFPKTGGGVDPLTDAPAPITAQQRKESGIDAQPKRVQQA
Nature of the test: Assay for Asp RNA synthetase-1 from Mycobacterium tuberculosis. The settings on record: 30 µM. Type of test: functional. Also noted: scale not given: direction of the effect not stated beside the values.

In test [2] the target is Shiga toxin 2 (Escherichia coli O157:H7) (UniProt P09385+P09386). Nature of the test: E. coli 0.157:H7 Shiga Toxin SOP - stx2 screening assay. The following applies: 30 µM. On the set-up: scale not given: direction of the effect not stated beside the values. Type of test: functional.

As for `Cc1ccc(CN2CCc3ncnc(C4CC4)c3CC2)s1`, the Percent Effect in test [1] is 9.9%; in test [2], -8.76%.
As for `O=C(Cn1nc(-c2ccc(F)cc2)oc1=O)NCc1ccc(F)cc1`, the Percent Effect was -2.48% in test [1] and 32.8% in test [2].
In the same order, the values of `Cn1cc(CN2CC[C@@H]3[C@@H](CCC(=O)N3CCc3c[nH]cn3)C2)cn1` are -1.44% and -37.6%.
The corresponding values for `Cc1ccc(-c2cc(CNC(=O)N3CCC(CO)CC3)on2)cc1` are 3.99% and 16.1%.
As for `Cc1cnn(CC2CCCCN2C(=O)c2cc(Cl)c[nH]2)c1` (configuration not stated), the Percent Effect in test [1] is 1.83%; in test [2], -31.9%.
Turning to `CC1c2ncc(CN3CCN(C)CC3)n2CCN1CC1CC1` (configuration not stated), the results for the Percent Effect in test [1] and in test [2] were 0.815% and -23.1%, respectively.
In the same order, the values of `COc1ccc(CN2CCn3cc(CN4CCN(C)CC4)nc3C2)cc1` are -1.67% and 10.3%.
As for `Cc1cc(CN2CCN(C(=O)NC(C)c3cccnc3)CC2)on1` (configuration not stated), the values for the Percent Effect in test [1] and in test [2] were -1.43% and 24.6%, respectively.
In the same order, the values of `O=C(NCc1ccccn1)NC1CCOc2ccccc21` (configuration not stated) are -6.21% and -20.3%.
In the same order, the values of `c1cnnc(N2CCCC2CNc2nc3ccccc3o2)c1` (configuration not stated) are -3.6% and -10.1%.
In the same order, the values of `Cn1cccc1CN1CCC2(CCCN(C(=O)c3cnccn3)C2)C1` (configuration not stated) are 11.1% and -9.19%.
Consider `FC(F)(F)Cc1noc(CN2CCCC2c2noc(C3CC3)n2)n1` (configuration not stated), for which the Percent Effect in test [1] is 8.91%; in test [2], 16.4%.
The corresponding values for `CCOc1cc(F)ccc1NS(=O)(=O)c1cc(C)c(C(=O)O)s1` are 1.85% and -9.96%.
As for `COc1cc(C)sc1C(=O)N1CC(c2cccnc2)C1`, the figures for the Percent Effect in test [1] and in test [2] were 3.09% and 12.6%, respectively.
In the same order, the values of `CC(C)N1CCc2c(C#N)c(NCc3ccco3)n3cnnc3c2C1` are 3.86% and -4.38%.
In the same order, the values of `CN(C)c1ccc(CNc2cncc(-n3cccn3)n2)cc1` are -4.37% and -28%.
Regarding `CNC(=O)c1cccc(C2CNCCN2C(C)=O)c1` (configuration not stated), the figures for the Percent Effect in test [1] and in test [2] were -2.04% and -2.23%, respectively.
Turning to `CCc1nc(C2CCCN(C(=O)CCn3ccccc3=O)C2)no1` (configuration not stated), the values for the Percent Effect in test [1] and in test [2] were -0.767% and 7.71%, respectively.
As for `CN(C)CC(=O)N1CCC2(CC(=O)N(c3cccc(C#N)c3)C2)C1` (configuration not stated), the Percent Effect in test [1] came out at 7.58%; in test [2], 1.05%.
In the same order, the values of `COc1cc(CNC(=O)c2c(C)noc2C(C)C)ccn1` are -1.27% and -44%.
As for `CCOCCC(=O)N1CCCN(Cc2csc(CC)n2)CC1`, the Percent Effect in test [1] was -0.742%; in test [2], -4.81%.
In the same order, the values of `Cc1cnn(C2CCCN(C(=O)CCc3nccs3)C2)c1` (configuration not stated) are -2.71% and 20%.
Regarding `CCn1ccnc1CN(C)C1CCCN(CCc2ccccc2)C1` (configuration not stated), the Percent Effect in test [1] was -0.476%; in test [2] it was -36%.
For the compound `CCc1ccc(O)c(C(=O)NC2CCN(C(=O)OC)CC2)c1`, the values for the Percent Effect in test [1] and in test [2] were -2.88% and -48.7%, respectively.
As for `COc1ccnc(N2CCN(CC(=O)N3CCOCC3)CC2)n1`, the values for the Percent Effect in test [1] and in test [2] were -1.91% and 26.3%, respectively.
In the case of `Cc1cc(C(=O)N2CCCC(c3noc(C)n3)C2)[nH]n1` (configuration not stated), the Percent Effect in test [1] is -4.2%; in test [2], -22.4%.
On to `O=C(c1cccnc1)N1CCn2nnc(COc3cccnc3)c2C1`, for which the Percent Effect in test [1] was 6.79%; in test [2], -23.3%.
In the same order, the values of `Cn1ccc(CN2CCC(Oc3ccccc3)CC2)cc1=O` are -1.21% and -5.66%.
The corresponding values for `c1ccc(Cn2cc(CNC3CCc4ncnn4C3)cn2)cc1` (configuration not stated) are -2.87% and -22.8%.
Regarding `c1cc(-c2noc(CN3CCn4c(nnc4C4CC4)C3)n2)co1`, the Percent Effect is -0.544% in test [1] and 0.987% in test [2].
In the same order, the values of `COC(=O)C1CCN(c2cncc(-n3nc(C)cc3C)n2)CC1` are 8.26% and -51.5%.
The corresponding values for `CN(C)C(=O)N1C[C@H](Oc2ccccn2)[C@H]2OCCC[C@H]21` are 2.67% and -3.38%.
In the same order, the values of `O=C(c1ccncc1F)N1CCN(CC2CC2)c2ncccc2C1` are 2.79% and -37.6%.
With `C[C@H]1C[C@H]2CN(C(=O)c3ccncn3)CC[C@H]2O1`, the Percent Effect is -0.436% in test [1] and -34.2% in test [2].
In the same order, the values of `CNC(=O)c1cccc(NC(=O)Cn2nc(-c3cccs3)oc2=O)c1` are -8.92% and -55.6%.
The corresponding values for `COc1cccc(CN(C)Cc2ccc(C#N)cc2)c1OC` are -1.31% and 9.74%.
The corresponding values for `CN(Cc1cccc(O)c1)CC1CCCN(CCc2ccc(Cl)cc2)C1` (configuration not stated) are 4.47% and -33.8%.
As to `CC(O)CC(C)(C)CNC(=O)NCc1cccc(-n2ccnc2)c1` (configuration not stated), the Percent Effect in test [1] was 1.43%; in test [2], -7.32%.
In the same order, the values of `Cc1ccc(CN2C[C@@H]3COC[C@H](NS(C)(=O)=O)[C@@H]3C2)o1` are 3.2% and -0.0539%.
`Cc1noc(C(C)C)c1C(=O)N1CCCN(Cc2cscn2)CC1`: the Percent Effect in test [1] is -4.35%; in test [2] it was -6.33%.
Turning to `COCC(=O)N1CC[C@H]2C[C@@H](c3nnc(C4CC4)o3)O[C@@H]2C1`, the Percent Effect in test [1] is -1.34%; in test [2], -18.9%.
In the same order, the values of `CCOCC1CN(S(C)(=O)=O)Cc2ncn(CC3CC3)c21` (configuration not stated) are -0.663% and -6.21%.
In the same order, the values of `O=C(NCCNCC1CNc2ccnn2C1)c1ccc(F)cc1` (configuration not stated) are -3.94% and -25.2%.
In the same order, the values of `c1ccc(Cn2cc(CNCC3CCCN3c3cccnn3)cn2)cc1` (configuration not stated) are 8.82% and 22.8%.
Turning to `O=C(c1ccncc1)N1Cc2ccccc2OC2(CCOCC2)C1`, the Percent Effect in test [1] was -4.33%; in test [2], -1.88%.
The corresponding values for `COC(=O)c1cccn1C1CCN(C(=O)c2cn[nH]c2C)CC1` are -3.31% and -8.31%.
In the same order, the values of `CNC(=O)C1(CCCc2ccncc2)CCCN1` (configuration not stated) are 4.78% and 1.85%.
With `COc1ccc(CNC(=O)Nc2cccnc2N2CCCC2)cc1O`, the Percent Effect in test [1] was found to be 0.235%; in test [2] it was 10.6%.
In the same order, the values of `CCOCC1CN(C(=O)c2cscn2)Cc2nnn(CC3CC3)c21` (configuration not stated) are -4.51% and -6.48%.
Take `O=C(Nc1cnccn1)[C@H]1COC[C@H]2CN(C3CCCC3)C[C@H]21`: the results for the Percent Effect in test [1] and in test [2] were -3.53% and 8.55%, respectively.
With `Cc1ccc(-c2nc(CN3CCOC(c4ccccc4)C3)cs2)o1` (configuration not stated), the Percent Effect in test [1] was -0.792%; in test [2] it was 13%.
